This passage reports growth results from PubChem BioAssay (NCI).

Compounds without any hit were thinned out: in the full panel of roughly 83,000, 20% have a hit.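 48-hour exposure, single concentration, 96-well plates; percent growth endpoint where 0 means no net growth. Active: below 10.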 Unmarked numbers belong to inactive results. Active and inactive are the calls of the source.

Some test systems named below: SN12C renal; UO-31 renal; TK-10 renal; ACHN renal; CAKI-1 renal; A498 renal; CCRF-CEM leukemia; MOLT-4 leukemia; SR leukemia; EKVX NSCLC.
Holding throughout (assay): NCI-60 one-dose screen, 48 h (100 = growth as untreated, 0 = no growth, -100 = all killed)
What all share (conditions): 10 µM unless noted

On to `CCC(C)CC(C)C(=O)c1c(O)ccn(OC)c1=O` (centres undefined), for which the growth in the assay on SN12C renal is 69.7%; with UO-31 renal, 58.3%; with TK-10 renal, 98.7%; in the assay on ACHN renal, 46.1%; with CAKI-1 renal, 92.9%; in the assay on A498 renal, 98.7%. In addition, the results for the growth in the assay with CCRF-CEM leukemia, in the assay with MOLT-4 leukemia and in the assay with SR leukemia were 39.8%, 68.1% and 47.1%, respectively.

Regarding `O=[N+]([O-])c1cnc(Sc2ccncn2)c([N+](=O)[O-])c1`, the growth is 96.9% in the assay on SN12C renal; 48.8% in the assay with UO-31 renal; -37.8% (active) with TK-10 renal; -29.6% (active) in the assay with ACHN renal; 64.9% in the assay with CAKI-1 renal; 87% in the assay on A498 renal. Moreover, the growth with CCRF-CEM leukemia was -49.2% (active); in the assay with MOLT-4 leukemia, -41.2% (active); in the assay on SR leukemia it was 11.8%.

As for `C/C(=C\CCc1ccoc1)CC/C=C(\C)CCCN1CCC(CO)CC1`, the growth in the assay on SN12C renal was 71.1%; in the assay with UO-31 renal it was 75.1%; in the assay on TK-10 renal it was 97.2%; in the assay with ACHN renal it was 59.4%; in the assay on CAKI-1 renal, 82.7%; in the assay with A498 renal, 45%. The growth in the assay with CCRF-CEM leukemia was 37.9%; with MOLT-4 leukemia it was 24.6%; with SR leukemia it was 2.6% (active).

Regarding `O=NC1CC=CCC1c1ccccc1` (centres undefined), the growth with EKVX NSCLC is 101%; in the assay with UO-31 renal it was 84.2%; with TK-10 renal, 103%; with ACHN renal it was 93.9%; in the assay with CAKI-1 renal, 103%; in the assay with CCRF-CEM leukemia, 111%. Moreover, the figures for the growth in the assay with MOLT-4 leukemia and in the assay with SR leukemia were 102% and 101%, respectively.

Regarding `CCCCCCCCCCSc1ncnc2nc[nH]c12`, the growth in the assay on EKVX NSCLC is 51.4%; with UO-31 renal, 48.5%; with TK-10 renal, 82%; in the assay on ACHN renal, 63.9%; in the assay with CAKI-1 renal it was 69.4%; in the assay with A498 renal it was 61.4%. For the same compound, the values for the growth in the assay on CCRF-CEM leukemia, in the assay on MOLT-4 leukemia and in the assay on SR leukemia were 57.9%, 72.5% and 82.6%, respectively.

For the compound `C=CCOc1ccc2c(c1)CC[C@@H]1[C@@H]2CC[C@@]2(C)[C@H]1CC[C@]2(C)O`, the growth in the assay with EKVX NSCLC was 82%; in the assay with UO-31 renal, 92.6%; in the assay on TK-10 renal, 56.7%; with ACHN renal, 85.8%; with CAKI-1 renal it was 75.4%; in the assay with A498 renal it was 90.5%. For the same compound, the results for the growth in the assay with CCRF-CEM leukemia, in the assay on MOLT-4 leukemia and in the assay with SR leukemia were 70.7%, 72.5% and 58%, respectively.

As to `CN(C)c1nc(N)nc(Cn2c(-c3nonc3N)nc3ccccc32)n1`, the growth with SN12C renal was 95.3%; with UO-31 renal it was 65.2%; with TK-10 renal, 107%; in the assay with ACHN renal it was 88.3%; in the assay with CAKI-1 renal, 77.9%; in the assay with A498 renal it was 82.5%. Besides, the growth in the assay on CCRF-CEM leukemia was 78.9%; in the assay on MOLT-4 leukemia, 90.8%.

With `COc1ccc(Nc2ccnc(NCCCNc3ccnc4cc(Cl)ccc34)n2)cc1`, the growth in the assay on SN12C renal is -21.5% (active); with UO-31 renal, -71.8% (active); with TK-10 renal, -72.3% (active); in the assay on ACHN renal it was -96.8% (active); in the assay on CAKI-1 renal it was -40.3% (active); with A498 renal, -7.79% (active). Further, the growth is -19.3% (active) with CCRF-CEM leukemia and -21.1% (active) with MOLT-4 leukemia.

In the case of `COc1ccc(Cn2c(NCCCN(C)C)nc(=O)n(Cc3ccc(F)cc3)c2=O)cc1`, the growth with SN12C renal is 95.4%; with UO-31 renal, 63.6%; with TK-10 renal it was 110%; in the assay with ACHN renal, 105%; with CAKI-1 renal, 83.1%; in the assay on A498 renal it was 95.6%. For the same compound, the growth in the assay on CCRF-CEM leukemia was 114%; in the assay on MOLT-4 leukemia it was 84.9%; in the assay with SR leukemia, 83.5%.

Regarding `Cc1cc(O)c2c(c1)C[C@H]1[C@@H]3CC[C@H]4CC(=O)CC[C@]4(C)[C@H]3CC(=O)[C@]21C`, the growth is 49.8% with EKVX NSCLC; 113% with UO-31 renal; 92.5% in the assay on TK-10 renal; 94.7% in the assay on ACHN renal; 83.9% in the assay on CAKI-1 renal; 103% in the assay on A498 renal. Also, the growth with MOLT-4 leukemia is 53.7%; with SR leukemia, 59.2%.

Regarding `CC(=O)Oc1ccc(C2OC(c3ccc4ccccc4c3OC(C)=O)=NN2C(C)=O)c(OC(C)=O)c1` (centres undefined), the growth is 21.8% in the assay on SN12C renal; 7.69% (active) in the assay on UO-31 renal; 34.4% in the assay on TK-10 renal; 21.2% in the assay on ACHN renal; 18.7% with CAKI-1 renal; 35% in the assay with A498 renal. The growth with CCRF-CEM leukemia was 7.23% (active); in the assay with MOLT-4 leukemia, 2.64% (active).

Take `OC(c1cc(C(F)(F)F)nc2c(C(F)(F)F)cccc12)C1CCCCN1` (centres undefined): the growth is 76.4% in the assay on EKVX NSCLC; 41.8% with UO-31 renal; 11.9% with TK-10 renal; 48.4% in the assay with CAKI-1 renal; 53% in the assay with A498 renal; 19.7% with MOLT-4 leukemia. The growth in the assay on SR leukemia is 12.7%.

As to `Clc1ccc2nc(Cl)c3ccccc3c2c1`, the growth in the assay with SN12C renal was 87.3%; with UO-31 renal it was 4.03% (active); with TK-10 renal, 9.12% (active); in the assay with ACHN renal, 1.26% (active); in the assay on CAKI-1 renal it was 76.7%; in the assay on A498 renal it was 19.7%. Besides, the growth in the assay with CCRF-CEM leukemia was 81.6%; in the assay with MOLT-4 leukemia, 83%; with SR leukemia, 1.29% (active).

Regarding `C[N+]1(CCC[N+]2(C)C[C@@H]3[C@H](C2)[C@@H]2C=C[C@H]3C2)CCOCC1` (some centres undefined), the growth in the assay with EKVX NSCLC was 118%; in the assay with UO-31 renal, 73.9%; in the assay with TK-10 renal, 113%; with ACHN renal, 90.9%; with CAKI-1 renal, 101%; in the assay with A498 renal it was 103%. Further, the growth was 110% in the assay with CCRF-CEM leukemia, 108% in the assay with MOLT-4 leukemia and 110% with SR leukemia.
